Inconclusive results are not listed. Entries that show only a call come without a potency. Active and inactive are the calls of the source. The call rests on the fitted dose curve; in most records, active means well fitted curve in the direction sought with a large enough effect; inconclusive means small, poorly fitted or top-dose-only effect, or another doubt; inactive means no such curve, though single readings can be large; an effect the other way counts as inactive or inconclusive.
Assays:
[1] = target: Aldehyde dehydrogenase, mitochondrial (Homo sapiens) (UniProt P05091); assay: qHTS for Inhibitors of the Aldehyde Dehydrogenase Family (ALDH2) Primary screen (AID 2061308); further: nearly all actives have a fitted effect of over 55% in size
[2] = target: Retinaldehyde dehydrogenase 3 (Homo sapiens) (UniProt P47895); assay: qHTS for Inhibitors of the Aldehyde Dehydrogenase Family (ALDH1A3) Primary screen (AID 2061315)

N#CN1CCC(NS(=O)(=O)c2cccc(F)c2)C1 (stereo not given)
Potency [1]: inactive | Potency [2]: inactive

COc1cc(C(=O)Nc2nc(-c3ccccc3)cs2)ccc1NS(=O)(=O)c1ccc(C)cc1
Potency [1]: inactive | Potency [2]: inactive

CC(C)(C)C1CCC(C(=O)Nc2ccc(S(=O)(=O)Nc3nccs3)cc2)CC1 (stereo not given)
Potency [1]: inactive | Potency [2]: inactive

C=CC(C)(C)C12CC3C(=O)N4C(CC5(C(C)(C)C=C)c6ccccc6NC45)C(=O)N3C1Nc1ccccc12 (stereo not given)
Potency [1]: inactive | Potency [2]: inactive

COc1ccc(-c2nc3ccccc3n2Cc2ccccc2)cc1COc1ccc(NC(C)=O)cc1
Potency [1]: inactive | Potency [2]: inactive

COc1ccc(C(CC(=O)N2CC(C)CC(C)C2)c2c(O)cc(OC)cc2OC)cc1 (stereo not given)
Potency [1]: inactive | Potency [2]: inactive

CS(=O)(=O)/C=C/c1nc(Nc2cc(F)cc(F)c2)c2ncn(CC(F)F)c2n1
Potency [1]: inactive | Potency [2]: inactive

Cc1ccc(C2N=C(Nc3nc4ccccc4o3)NC3=C2C(=O)CCC3)cc1 (stereo not given)
Potency [1]: inactive | Potency [2]: inactive

CCCn1c(-c2ccc(F)cc2)nc2c(NCC3CCN(C)CC3)nc(C)nc21
Potency [1]: inactive | Potency [2]: inactive

COc1ccc(C2=Nn3c(nnc3-c3ccccc3Cl)SC2)cc1OC1CCCC1
Potency [1]: inactive | Potency [2]: inactive

CCC(=O)NC(c1cccs1)c1cc(Br)c2cccnc2c1O (stereo not given)
Potency [1]: inactive | Potency [2]: inactive

CCCn1c(C)nc2c(NCCN(C)C)nc(C)nc21
Potency [1]: inactive | Potency [2]: inactive

Cc1ccc(OC2=NS(=O)(=O)c3ccccc32)cc1
Potency [1]: inactive | Potency [2]: inactive

O=S(=O)(c1ccc(Br)cc1)N1CCN(S(=O)(=O)c2ccc3c(c2)OCCO3)CC1
Potency [1]: inactive | Potency [2]: inactive

O=C(Nc1sc2c(c1-c1nc3ccccc3s1)CCNC2)C(F)F
Potency [1]: inactive | Potency [2]: inactive

Cc1ccc(OCCn2c(CCNC(=O)NC3CCCCC3)nc3ccccc32)cc1
Potency [1]: inactive | Potency [2]: inactive

O=S(=O)(NCC1CN(S(=O)(=O)c2ccc3c(c2)OCCO3)C1)c1c(F)cccc1F
Potency [1]: inactive | Potency [2]: inactive

COCCNC(=O)Nc1ccc2nc(-c3cccs3)c(-c3cccs3)nc2c1
Potency [1]: inactive | Potency [2]: inactive

Cc1cc(NCc2ccc(NC(=O)Cc3ccc(Cl)c(Cl)c3)cc2)no1
Potency [1]: inactive | Potency [2]: inactive

N#Cc1cnc(NS(=O)(=O)c2ccc(NC(=O)Cc3ccc(F)c(Cl)c3)cc2)s1
Potency [1]: inactive | Potency [2]: inactive

Cn1cc2ccc(-c3ccc4ncnc(NCc5cccs5)c4c3)cc2n1
Potency [1]: inactive | Potency [2]: inactive

CC(C)(O)/C=C/C(=O)[C@](C)(O)[C@H]1[C@H](O)C[C@@]2(C)[C@@H]3CC=C4[C@@H](C[C@H](O[C@@H]5O[C@H](CO)[C@@H](O)[C@H](O)[C@H]5O)C(=O)C4(C)C)[C@]3(C)C(=O)C[C@]12C
Potency [1]: inactive | Potency [2]: inactive

Cc1cc2c(s1)c1cnn(Cc3ccccc3F)c(=O)c1n2Cc1ccccc1F
Potency [1]: inactive | Potency [2]: inactive

Cc1nc(CNc2ncnc3ccc(-c4sc(C)nc4C)cc23)cs1
Potency [1]: inactive | Potency [2]: inactive

CCCn1c(C)nc2c(NC3CCCCC3)nc(C)nc21
Potency [1]: inactive | Potency [2]: inactive

Reference: PubChem BioAssay (NCATS)
